# Measured values: PubChem BioAssay (NCI)
# This is part of a sample that, as a whole, favours compounds with a hit. Of some 83,000 tested, about 20% had one in any assay.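 Growth was measured after 48 h exposure to one concentration of compound in 96-well plates. Values under 10 count as active.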 Calls of active or inactive are those of the source.
# Columns and labels:
# Assay in all cases: NCI-60 one-dose screen, 48 h (100 = growth as untreated, 0 = no growth, -100 = all killed)
# Conditions in all cases: 10 µM
# [1] = system: RPMI-8226 leukemia
# [2] = system: OVCAR-8 ovarian
# [3] = system: OVCAR-5 ovarian
# [4] = system: OVCAR-4 ovarian
# [5] = system: SK-OV-3 ovarian
# [6] = system: IGROV1 ovarian
# [7] = system: OVCAR-3 ovarian
# [8] = system: HS 578T breast
# [9] = system: NCI/ADR-RES ovarian
# [10] = system: T-47D breast
# [11] = system: BT-549 breast
# [12] = system: MDA-MB-435 melanoma
# [13] = system: SW-620 colon
# [14] = system: MCF7 breast
# [15] = system: HCT-116 colon
# [16] = system: HCC-2998 colon
# [17] = system: KM12 colon
Compound,growth [1],growth [2],growth [3],growth [4],growth [5],growth [6],growth [7],growth [8],growth [9],growth [10],growth [11],growth [12],growth [13],growth [14],growth [15],growth [16],growth [17]
Oc1[nH]c2ccc(Cl)cc2c1/C=c1/ccc2c(c1)N=C(c1cccs1)N=2,48% (inactive),52.2% (inactive),89.3% (inactive),52.3% (inactive),87.5% (inactive),61% (inactive),56.1% (inactive),59.5% (inactive),64.3% (inactive),59.4% (inactive),57.4% (inactive),39% (inactive),85.9% (inactive),10.1% (inactive),52.9% (inactive),88.6% (inactive),58% (inactive)
N#Cc1ncc(Br)c(NC2CCCCCC2)n1,93.4% (inactive),89.8% (inactive),99.9% (inactive),91.3% (inactive),99.1% (inactive),104% (inactive),119% (inactive),107% (inactive),106% (inactive),90.8% (inactive),98.4% (inactive),103% (inactive),113% (inactive),92.1% (inactive),104% (inactive),111% (inactive),113% (inactive)
CC(=O)OCc1cc(-c2nc3ccccc3[nH]c2=O)nn1-c1ccc(Cl)cc1,89.1% (inactive),95.4% (inactive),99.6% (inactive),96.1% (inactive),100% (inactive),93.2% (inactive),116% (inactive),100% (inactive),90.9% (inactive),92.7% (inactive),102% (inactive),99.7% (inactive),111% (inactive),85.9% (inactive),100% (inactive),87% (inactive),108% (inactive)
Cn1c(C(N)=O)cc2c1-c1nc(Nc3ccccc3)ncc1CCC2,53.2% (inactive),51% (inactive),36.4% (inactive),33.1% (inactive),40.2% (inactive),25.5% (inactive),63.5% (inactive),17.3% (inactive),66.3% (inactive),65.1% (inactive),33.7% (inactive),45% (inactive),57.2% (inactive),38.7% (inactive),25.8% (inactive),73.1% (inactive),7.9% (active)
COc1ccc(/C=C/C(C)=N/OCC(=O)O)cc1,102% (inactive),105% (inactive),109% (inactive),106% (inactive),101% (inactive),106% (inactive),113% (inactive),113% (inactive),106% (inactive),93.5% (inactive),98.6% (inactive),114% (inactive),107% (inactive),100% (inactive),96.9% (inactive),105% (inactive),106% (inactive)
COc1cc(Nc2ccnc(NCCNc3ccnc4cc(Cl)ccc34)n2)cc(OC)c1,-42.7% (active),45.4% (inactive),43.9% (inactive),42.4% (inactive),75.1% (inactive),23.6% (inactive),56.8% (inactive),63.7% (inactive),67.9% (inactive),15.5% (inactive),51.4% (inactive),-50.7% (active),19.9% (inactive),8.25% (active),-20.2% (active),29.7% (inactive),55.3% (inactive)
COc1cc(/C=C2\Oc3cc(OCC(=O)c4ccccc4)ccc3C2=O)cc(OC)c1OC,107% (inactive),109% (inactive),136% (inactive),109% (inactive),120% (inactive),55.1% (inactive),110% (inactive),107% (inactive),97.2% (inactive),73.6% (inactive),128% (inactive),103% (inactive),114% (inactive),99.1% (inactive),106% (inactive),120% (inactive),98.9% (inactive)
FC(F)(F)c1ccc(-c2cnc(-n3cc(COCCN4CCCCC4)nn3)nc2NC2CCCCCC2)cc1,-29.1% (active),54.7% (inactive),67.9% (inactive),39.9% (inactive),56.8% (inactive),36.7% (inactive),37.1% (inactive),61.3% (inactive),70.6% (inactive),30.5% (inactive),68.1% (inactive),-68.9% (active),4.79% (active),-1.43% (active),22.3% (inactive),6.9% (active),17.6% (inactive)
COc1ccc(NC(=O)Cc2nc3nc4sc(C)c(C)c4c(=O)n3[nH]2)cc1,90.5% (inactive),101% (inactive),108% (inactive),113% (inactive),104% (inactive),101% (inactive),115% (inactive),107% (inactive),103% (inactive),96.2% (inactive),103% (inactive),105% (inactive),104% (inactive),96% (inactive),101% (inactive),98.1% (inactive),104% (inactive)
COc1ccc(-c2nc3ncccn3c2-c2nnc(-c3ccc(F)cc3)o2)cc1,95.9% (inactive),92.4% (inactive),98.1% (inactive),96.6% (inactive),107% (inactive),110% (inactive),103% (inactive),96% (inactive),93.7% (inactive),98.2% (inactive),99.7% (inactive),107% (inactive),105% (inactive),92.7% (inactive),99.3% (inactive),104% (inactive),104% (inactive)
C=C1c2c(C)nn(-c3ccc(OC)cc3)c2N(C)C23C[C@@H]1C1(C)c4c(C)nn(-c5ccc(OC)cc5)c4N(C)C(C)(C[C@H]12)C3 (stereo partly specified),4.67% (active),31.8% (inactive),61.7% (inactive),28.1% (inactive),60.2% (inactive),70.8% (inactive),24% (inactive),67.4% (inactive),35% (inactive),13.4% (inactive),32.9% (inactive),34% (inactive),31.4% (inactive),20.8% (inactive),16.7% (inactive),34.9% (inactive),28.6% (inactive)
CC(=O)CSC(C)=O,93.2% (inactive),108% (inactive),106% (inactive),98% (inactive),110% (inactive),99.2% (inactive),115% (inactive),101% (inactive),111% (inactive),103% (inactive),105% (inactive),96.5% (inactive),101% (inactive),93% (inactive),98% (inactive),110% (inactive),107% (inactive)
COc1ccc(-c2cc(/C=C3\C(=O)Nc4ccc(Cl)cc43)[nH]n2)cc1OC,68.6% (inactive),81.4% (inactive),101% (inactive),19% (inactive),94.6% (inactive),66.8% (inactive),104% (inactive),87.8% (inactive),91.5% (inactive),72.2% (inactive),99.7% (inactive),91.5% (inactive),97.1% (inactive),63.1% (inactive),73.2% (inactive),103% (inactive),29.3% (inactive)
O=c1[nH]c(-c2ccc(Cl)cc2)nc2sc3c(c12)CCCC3,96.7% (inactive),68% (inactive),103% (inactive),86.2% (inactive),92% (inactive),82.1% (inactive),101% (inactive),104% (inactive),81.8% (inactive),64.4% (inactive),92.3% (inactive),93.2% (inactive),58.8% (inactive),36% (inactive),60.9% (inactive),109% (inactive),97.6% (inactive)
O=c1cc(-c2ccccc2)[nH]n1-c1nc2ccccc2[nH]1,40.2% (inactive),35% (inactive),98.6% (inactive),25.3% (inactive),75.7% (inactive),38.9% (inactive),60.9% (inactive),69.5% (inactive),29.1% (inactive),62% (inactive),75.8% (inactive),51.1% (inactive),31.6% (inactive),42.7% (inactive),32.1% (inactive),59.3% (inactive),38% (inactive)
COc1cc2cc3c(nc2cc1OC)CCN3Cc1ccc(NC(=O)c2ccc(Cl)c(C(F)(F)F)c2)cc1,91.2% (inactive),88.6% (inactive),99.5% (inactive),80.4% (inactive),91.7% (inactive),78.5% (inactive),94.3% (inactive),98.5% (inactive),99.4% (inactive),64.2% (inactive),112% (inactive),95.6% (inactive),114% (inactive),15% (inactive),93.4% (inactive),91.2% (inactive),109% (inactive)
CN(C)Cc1cn(-c2ncc(-c3ccc(C(F)(F)F)cc3)c(NC3CCCCCC3)n2)nn1,60.4% (inactive),83.1% (inactive),110% (inactive),79.9% (inactive),86.5% (inactive),71.3% (inactive),86% (inactive),93.6% (inactive),91.9% (inactive),81.7% (inactive),94.6% (inactive),95.2% (inactive),99.4% (inactive),70.3% (inactive),66.3% (inactive),94.8% (inactive),86.3% (inactive)
Cc1cc(=O)n2nnc3c4ccccc4ccc3n12,8.01% (active),27.3% (inactive),88.5% (inactive),49.3% (inactive),53.6% (inactive),61.8% (inactive),40.4% (inactive),104% (inactive),68.4% (inactive),47.6% (inactive),72.8% (inactive),104% (inactive),-62% (active),45% (inactive),8.71% (active),105% (inactive),91.2% (inactive)
